Test results reported in the supplement of paper PMC10849652.
Targets with a hit are over-represented here; the source holds about 7,900 in all. About 0.6% of all pairs of compound and target were hits.

Key:
Test in all cases: log2 fold change, soluble protein after heating vs DMSO (PISA); higher = thermal stabilisation; K562 cells, 10 uM, 30 min; active = over 0.2 and 3.5 SD of the protein, either way, in both replicates (recomputed)
[1] = compound: C#Cc1cccc(Nc2ncnc3cc(OCCOC)c(OCCOC)cc23)c1 [erlotinib]
Outline: (§1)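 K562 cells at 2×10^6 cells/mL were treated for 30 min with 10 μM compound, and aliquots were heated for 3 min over 48°C-58°C before pooling. Extraction used PBS with 0.5% NP-40 at 4°C, and soluble protein was the supernatant after 21,000xg for 90 min, measured by TMTpro 16plex LC-MS/MS with channel sums equalised. Thermal stability values, relative to control samples and from duplicates, are log2 fold changes.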

[2] = compound: C/C(=N\NC(=O)C1=CC(=CC=C1)S(=O)(=O)N2CCOCC2)/C3=C(C=CC(=C3)Cl)O
Outline: as §1

[3] = compound: C1=CC(=C(C=C1Cl)C2=NC3=NC=CN=C3C(=N2)NC4=CC=NC=C4)F
Outline: as §1

[4] = compound: C1=CC(=CC=C1C2=NC3=C(N2)C=C(C=C3)C(=O)N)OC4=CC=C(C=C4)Cl
Outline: as §1

[5] = compound: C1=CC2=C(C=CC(=C2)/C=C\3/C(=O)NC(=NCC4=CC=CS4)S3)N=C1
Outline: as §1

[6] = compound: C1=CC2=NC=CN=C2C=C1/C=C/3\C(=O)NC(=O)S3
Outline: as §1

[7] = compound: C1=CC=C(C=C1)C2=NC(=C(N2)C3=CC=NC=C3)C4=CC(=C(C=C4)Cl)O
Outline: as §1

[8] = compound: C1=CC=C2C(=C1)C3=NNC4=CC=CC(=C43)C2=O
Outline: as §1

[9] = compound: C1CCN(C1)C(=O)NC2=CC=CC(=C2)NC3=NC=C(C(=N3)NCCC4=CN=CN4)Br
Outline: as §1

[10] = compound: C1CN(CCC1(CC2=CC=C(C=C2)Cl)N)C3=NC=NC4=C3C=CN4
Outline: as §1

Measured: log2 fold change

HS1BP3 (UniProt Q53T59)
inactive: [1] 0.008 | [2] 0.042 | [3] 0 | [4] -0.073 | [5] 0.147 | [6] -0.008 | [7] -0.032 | [8] -0.03

FBXO6 (UniProt Q9NRD1)
inactive: [1] -0.069 | [2] 0.046 | [3] 0.075 | [4] 0.007 | [5] 0.048 | [6] 0.007 | [7] 0.021 | [8] 0.002 | [9] -0.031 | [10] 0

IFRD2 isoform 2 (UniProt Q12894)
inactive: [1] 0.204 | [2] -0.109 | [3] 0.003 | [4] 0.084 | [5] 0.048 | [6] 0.082 | [7] -0.051 | [8] 0.118 | [9] 0.302 | [10] 0.04

IDH3A (UniProt P50213)
Chain of UniProt P50213 (P50213 whole entry, looked up): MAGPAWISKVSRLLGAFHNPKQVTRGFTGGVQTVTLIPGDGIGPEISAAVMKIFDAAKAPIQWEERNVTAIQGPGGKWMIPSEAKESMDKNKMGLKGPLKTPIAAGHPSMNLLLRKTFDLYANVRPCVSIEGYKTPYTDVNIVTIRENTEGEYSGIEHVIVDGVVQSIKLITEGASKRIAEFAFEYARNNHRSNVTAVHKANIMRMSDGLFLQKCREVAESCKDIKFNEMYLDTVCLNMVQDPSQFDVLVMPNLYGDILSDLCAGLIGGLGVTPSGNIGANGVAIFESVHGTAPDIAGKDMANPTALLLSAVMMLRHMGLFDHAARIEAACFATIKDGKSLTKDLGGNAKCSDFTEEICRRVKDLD
inactive: [1] 0.021 | [2] 0.034 | [3] 0.1 | [4] 0.023 | [5] 0.021 | [6] 0.017 | [7] -0.03 | [8] 0.024 | [9] -0.009 | [10] 0.028

GSK3B isoform 2 (UniProt P49841)
Chain of UniProt P49841 (P49841 whole entry, looked up): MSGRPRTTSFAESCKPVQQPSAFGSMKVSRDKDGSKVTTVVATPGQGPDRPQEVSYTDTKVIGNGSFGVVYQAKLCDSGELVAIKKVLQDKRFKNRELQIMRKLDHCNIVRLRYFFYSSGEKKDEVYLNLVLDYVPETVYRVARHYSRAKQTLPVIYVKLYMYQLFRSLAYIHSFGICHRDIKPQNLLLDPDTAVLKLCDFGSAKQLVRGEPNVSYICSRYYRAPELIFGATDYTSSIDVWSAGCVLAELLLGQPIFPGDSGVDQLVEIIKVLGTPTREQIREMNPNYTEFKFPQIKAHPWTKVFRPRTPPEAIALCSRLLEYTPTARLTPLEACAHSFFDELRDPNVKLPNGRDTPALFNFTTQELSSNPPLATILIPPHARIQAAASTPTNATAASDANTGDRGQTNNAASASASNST
inactive: [1] -0.024 | [2] -0.051 | [3] 0.007 | [4] 0.027 | [5] 0.038 | [6] -0.013 | [7] 0.095 | [8] 0.091 | [9] 0.042 | [10] 0.159

H2AFX (UniProt P16104)
inactive: [1] 0.05 | [2] -0.243 | [3] -0.54 | [4] 0.072 | [5] 0.014 | [6] 0.274 | [7] -0.087 | [8] -0.049 | [9] 0.231 | [10] -0.319

GNB2 (UniProt P62879)
inactive: [1] 0.003 | [2] 0.079 | [3] -0.04 | [4] 0.051 | [5] -0.016 | [6] 0.007 | [7] -0.003 | [8] 0.008 | [9] -0.057 | [10] -0.002

HIKESHI (UniProt Q53FT3)
inactive: [1] 0.004 | [2] 0.1 | [3] 0.017 | [4] 0.003 | [5] 0.073 | [6] 0.02 | [7] -0.002 | [8] -0.03 | [9] -0.056 | [10] 0.009

FDFT1 (UniProt P37268)
inactive: [1] 0.126 | [2] -0.026 | [3] -0.01 | [4] 0.037 | [5] 0.209 | [6] 0 | [7] 0.011 | [8] 0.144 | [9] -0.039 | [10] 0.059

IFNGR1 (UniProt P15260)
Chain of UniProt P15260 (P15260 whole entry, looked up): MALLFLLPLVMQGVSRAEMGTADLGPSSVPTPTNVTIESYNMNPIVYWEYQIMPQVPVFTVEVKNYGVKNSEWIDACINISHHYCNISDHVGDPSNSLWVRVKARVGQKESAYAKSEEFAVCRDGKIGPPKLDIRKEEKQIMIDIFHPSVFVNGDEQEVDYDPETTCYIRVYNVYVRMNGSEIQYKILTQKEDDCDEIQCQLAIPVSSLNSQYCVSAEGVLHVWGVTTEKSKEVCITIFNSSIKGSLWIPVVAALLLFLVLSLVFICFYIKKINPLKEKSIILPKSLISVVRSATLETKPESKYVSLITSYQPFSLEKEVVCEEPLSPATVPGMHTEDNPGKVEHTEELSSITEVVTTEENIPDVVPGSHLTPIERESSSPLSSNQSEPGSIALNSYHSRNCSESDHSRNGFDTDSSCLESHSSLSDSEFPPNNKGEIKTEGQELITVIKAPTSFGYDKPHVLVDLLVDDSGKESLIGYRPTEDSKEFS
inactive: [1] 0.256 | [2] 0.003 | [3] 0.156 | [4] -0.208 | [5] -0.033 | [6] -0.033 | [7] -0.066 | [8] -0.035 | [9] 0.048 | [10] 0.247

FKBP3 (UniProt Q00688)
Chain of UniProt Q00688 (Q00688 whole entry, looked up): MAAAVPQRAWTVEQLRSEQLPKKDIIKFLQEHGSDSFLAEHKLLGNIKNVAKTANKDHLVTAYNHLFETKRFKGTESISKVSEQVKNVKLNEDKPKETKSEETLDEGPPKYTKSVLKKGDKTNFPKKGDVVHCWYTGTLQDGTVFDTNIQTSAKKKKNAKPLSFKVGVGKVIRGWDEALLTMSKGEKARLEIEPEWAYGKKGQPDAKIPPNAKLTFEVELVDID
inactive: [1] -0.001 | [2] 0.014 | [3] 0.061 | [4] -0.012 | [5] 0.013 | [6] -0.004 | [7] -0.028 | [8] -0.001 | [9] -0.007 | [10] -0.017

GAGE12F (UniProt P0CL80)
inactive: [1] -0.056 | [2] -0.061 | [3] 0.017 | [4] -0.035 | [5] 0.08 | [6] 0.025 | [7] -0.007 | [8] 0.011 | [9] -0.088 | [10] 0.052

FUT8 (UniProt Q9BYC5)
inactive: [1] -0.036 | [2] 0.019 | [3] -0.07 | [4] -0.12 | [5] -0.145 | [6] -0.055 | [7] -0.004 | [8] -0.038 | [9] 0.045 | [10] -0.038

GUSB (UniProt P08236)
inactive: [1] 0.09 | [2] -0.099 | [3] -0.063 | [4] 0.165 | [5] -0.095 | [6] 0.032 | [7] 0.009 | [8] 0.052 | [9] 0.033 | [10] -0.002

GLRX3 (UniProt O76003)
inactive: [1] -0.031 | [2] 0.024 | [3] 0.052 | [4] -0.037 | [5] 0.011 | [6] 0.006 | [7] 0.031 | [8] -0.001 | [9] 0.003 | [10] -0.015

FDPS (UniProt P14324)
Chain of UniProt P14324 (P14324 whole entry, looked up): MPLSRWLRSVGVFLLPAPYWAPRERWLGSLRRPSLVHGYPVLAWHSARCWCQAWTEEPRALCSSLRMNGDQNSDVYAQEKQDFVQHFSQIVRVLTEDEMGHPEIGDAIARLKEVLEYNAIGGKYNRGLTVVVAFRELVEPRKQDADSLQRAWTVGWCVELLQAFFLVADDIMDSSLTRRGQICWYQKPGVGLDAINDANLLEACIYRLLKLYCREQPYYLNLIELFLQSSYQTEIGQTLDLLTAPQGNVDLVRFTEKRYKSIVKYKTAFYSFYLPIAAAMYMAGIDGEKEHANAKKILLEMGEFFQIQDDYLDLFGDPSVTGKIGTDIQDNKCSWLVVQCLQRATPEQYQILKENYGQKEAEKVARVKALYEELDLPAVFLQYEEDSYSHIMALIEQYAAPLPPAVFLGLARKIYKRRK
inactive: [1] 0.18 | [2] 0.174 | [3] -0.022 | [4] 0.067 | [5] 0.3 | [6] -0.026 | [7] 0.06 | [8] 0.186 | [9] 0.006 | [10] -0.309

GTF3C4 (UniProt Q9UKN8)
Chain of UniProt Q9UKN8 (Q9UKN8 whole entry, looked up): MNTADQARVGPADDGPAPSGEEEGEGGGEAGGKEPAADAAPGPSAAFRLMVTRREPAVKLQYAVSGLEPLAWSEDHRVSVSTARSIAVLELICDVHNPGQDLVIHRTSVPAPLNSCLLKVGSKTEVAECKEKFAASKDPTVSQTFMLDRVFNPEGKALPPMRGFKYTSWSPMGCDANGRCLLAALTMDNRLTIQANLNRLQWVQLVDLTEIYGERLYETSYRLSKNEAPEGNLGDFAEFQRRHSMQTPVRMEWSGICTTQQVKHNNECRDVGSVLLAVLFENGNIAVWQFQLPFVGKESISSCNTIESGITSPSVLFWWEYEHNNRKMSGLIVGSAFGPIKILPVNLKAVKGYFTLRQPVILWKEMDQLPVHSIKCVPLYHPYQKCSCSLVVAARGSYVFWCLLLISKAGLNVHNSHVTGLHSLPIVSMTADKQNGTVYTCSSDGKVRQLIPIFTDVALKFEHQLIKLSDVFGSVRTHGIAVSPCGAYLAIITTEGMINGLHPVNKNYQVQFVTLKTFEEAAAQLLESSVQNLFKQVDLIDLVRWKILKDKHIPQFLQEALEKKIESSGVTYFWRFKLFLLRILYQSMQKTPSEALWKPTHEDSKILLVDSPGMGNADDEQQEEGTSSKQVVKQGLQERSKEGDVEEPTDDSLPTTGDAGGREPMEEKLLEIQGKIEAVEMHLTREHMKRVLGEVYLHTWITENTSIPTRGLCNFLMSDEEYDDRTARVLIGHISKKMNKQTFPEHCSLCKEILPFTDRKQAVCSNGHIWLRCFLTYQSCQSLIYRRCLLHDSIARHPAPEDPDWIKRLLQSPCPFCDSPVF
inactive: [1] -0.016 | [2] 0.065 | [3] 0.026 | [4] 0.003 | [5] 0.025 | [6] -0.005 | [7] 0.003 | [8] -0.022 | [9] -0.026 | [10] 0.027

HNRNPH1 (UniProt P31943)
Chain of UniProt P31943 (P31943 whole entry, looked up): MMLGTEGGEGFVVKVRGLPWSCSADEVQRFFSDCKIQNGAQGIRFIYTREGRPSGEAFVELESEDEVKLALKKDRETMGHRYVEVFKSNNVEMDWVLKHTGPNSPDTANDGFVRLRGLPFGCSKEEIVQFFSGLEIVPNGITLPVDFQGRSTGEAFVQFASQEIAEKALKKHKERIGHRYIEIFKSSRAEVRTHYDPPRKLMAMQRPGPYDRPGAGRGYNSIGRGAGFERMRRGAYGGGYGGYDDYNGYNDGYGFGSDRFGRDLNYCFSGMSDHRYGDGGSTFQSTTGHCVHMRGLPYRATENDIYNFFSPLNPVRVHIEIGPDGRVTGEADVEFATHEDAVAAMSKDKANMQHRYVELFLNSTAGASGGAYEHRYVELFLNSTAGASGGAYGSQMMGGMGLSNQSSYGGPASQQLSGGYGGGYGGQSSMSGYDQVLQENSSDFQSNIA
inactive: [1] 0.043 | [2] 0.102 | [3] -0.04 | [4] 0.004 | [5] -0.035 | [6] -0.012 | [7] -0.016 | [8] 0.007 | [9] -0.1 | [10] -0.023

GABARAPL2 (UniProt P60520)
inactive: [1] 0.065 | [2] 0.013 | [3] 0.021 | [4] -0.02 | [5] 0.072 | [6] 0.016 | [7] 0.077 | [8] 0.008 | [9] -0.027 | [10] -0.021

HMGB3 (UniProt O15347)
Chain of UniProt O15347 (O15347 whole entry, looked up): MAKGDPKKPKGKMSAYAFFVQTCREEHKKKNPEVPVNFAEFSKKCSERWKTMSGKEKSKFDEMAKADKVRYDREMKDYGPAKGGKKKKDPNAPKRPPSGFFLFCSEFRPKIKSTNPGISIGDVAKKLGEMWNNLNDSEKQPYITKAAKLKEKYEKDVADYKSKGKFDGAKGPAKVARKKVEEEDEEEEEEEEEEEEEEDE
inactive: [1] -0.037 | [2] -0.002 | [3] 0.047 | [4] 0.011 | [6] -0.042 | [7] 0.095 | [8] -0.006 | [9] -0.025 | [10] 0.023
active: [5] -0.267

HMGCR isoform 3 (UniProt P04035)
inactive: [1] -0.089 | [2] 0.025 | [3] -0.001 | [4] 0.032 | [5] -0.038 | [6] 0.101 | [7] -0.033 | [8] -0.137 | [9] -0.081 | [10] 0

H2AZ1 (UniProt P0C0S5)
inactive: [1] -0.025 | [2] -0.13 | [3] -0.554 | [4] -0.014 | [5] -0.087 | [6] 0.169 | [7] -0.189 | [8] 0.036 | [9] 0.07 | [10] 0.037

GCDH (UniProt Q92947)
Chain of UniProt Q92947 (Q92947 whole entry, looked up): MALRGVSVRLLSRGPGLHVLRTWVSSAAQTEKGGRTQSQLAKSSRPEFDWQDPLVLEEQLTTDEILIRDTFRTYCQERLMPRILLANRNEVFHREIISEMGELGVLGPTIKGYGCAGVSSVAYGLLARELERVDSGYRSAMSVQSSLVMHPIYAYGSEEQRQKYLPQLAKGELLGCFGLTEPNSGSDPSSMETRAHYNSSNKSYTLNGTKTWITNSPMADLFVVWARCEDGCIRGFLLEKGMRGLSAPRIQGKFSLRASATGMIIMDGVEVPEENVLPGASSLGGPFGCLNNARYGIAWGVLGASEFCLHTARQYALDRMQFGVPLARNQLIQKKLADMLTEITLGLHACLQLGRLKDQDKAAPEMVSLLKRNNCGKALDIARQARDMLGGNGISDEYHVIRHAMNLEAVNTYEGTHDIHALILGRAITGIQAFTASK
active: [4] -0.273
inactive: [1] 0.016 | [2] -0.078 | [3] 0.045 | [5] 0.081 | [6] -0.011 | [7] 0.082 | [8] 0.048 | [9] -0.011 | [10] 0.039

GTPBP6 (UniProt O43824)
inactive: [1] -0.091 | [2] -0.017 | [3] -0.137 | [4] 0.01 | [5] 0.041 | [6] 0.066 | [7] -0.036 | [8] -0.05 | [9] 0.06 | [10] 0.027

GTF2A1 (UniProt P52655)
inactive: [1] -0.011 | [2] -0.052 | [3] 0.001 | [4] -0.011 | [5] -0.094 | [6] 0.034 | [7] -0.021 | [8] -0.029 | [9] -0.024 | [10] 0.036

HIP1R (UniProt O75146)
inactive: [1] 0.017 | [2] 0.034 | [3] 0.024 | [4] 0.005 | [5] 0.054 | [6] 0.013 | [7] 0.018 | [8] 0.033 | [9] -0.004 | [10] -0.005

GHDC (UniProt Q8N2G8)
inactive: [1] 0.062 | [2] 0.046 | [3] -0.002 | [4] 0.013 | [5] 0.011 | [6] 0.003 | [7] -0.021 | [8] -0.008 | [9] -0.009 | [10] 0.06

GSK3A (UniProt P49840)
Chain of UniProt P49840 (P49840 whole entry, looked up): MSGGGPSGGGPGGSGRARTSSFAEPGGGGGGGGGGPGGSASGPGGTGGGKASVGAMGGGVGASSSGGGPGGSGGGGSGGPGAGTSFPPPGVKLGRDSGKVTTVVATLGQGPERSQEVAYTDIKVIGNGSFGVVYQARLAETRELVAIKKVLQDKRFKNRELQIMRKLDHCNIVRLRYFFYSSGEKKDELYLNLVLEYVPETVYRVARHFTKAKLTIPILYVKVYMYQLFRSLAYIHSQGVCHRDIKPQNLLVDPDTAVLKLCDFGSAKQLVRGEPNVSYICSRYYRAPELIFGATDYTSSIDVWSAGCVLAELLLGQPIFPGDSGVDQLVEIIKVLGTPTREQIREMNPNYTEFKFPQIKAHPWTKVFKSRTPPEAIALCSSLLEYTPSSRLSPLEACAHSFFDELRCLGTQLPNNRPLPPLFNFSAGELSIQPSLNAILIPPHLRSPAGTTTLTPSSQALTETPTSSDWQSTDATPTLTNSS
inactive: [1] -0.02 | [2] 0.015 | [3] 0.01 | [4] 0.045 | [5] -0.001 | [6] -0.001 | [7] 0.18 | [8] 0.147 | [9] 0.131 | [10] 0.019

GNS (UniProt P15586)
Chain of UniProt P15586 (P15586 whole entry, looked up): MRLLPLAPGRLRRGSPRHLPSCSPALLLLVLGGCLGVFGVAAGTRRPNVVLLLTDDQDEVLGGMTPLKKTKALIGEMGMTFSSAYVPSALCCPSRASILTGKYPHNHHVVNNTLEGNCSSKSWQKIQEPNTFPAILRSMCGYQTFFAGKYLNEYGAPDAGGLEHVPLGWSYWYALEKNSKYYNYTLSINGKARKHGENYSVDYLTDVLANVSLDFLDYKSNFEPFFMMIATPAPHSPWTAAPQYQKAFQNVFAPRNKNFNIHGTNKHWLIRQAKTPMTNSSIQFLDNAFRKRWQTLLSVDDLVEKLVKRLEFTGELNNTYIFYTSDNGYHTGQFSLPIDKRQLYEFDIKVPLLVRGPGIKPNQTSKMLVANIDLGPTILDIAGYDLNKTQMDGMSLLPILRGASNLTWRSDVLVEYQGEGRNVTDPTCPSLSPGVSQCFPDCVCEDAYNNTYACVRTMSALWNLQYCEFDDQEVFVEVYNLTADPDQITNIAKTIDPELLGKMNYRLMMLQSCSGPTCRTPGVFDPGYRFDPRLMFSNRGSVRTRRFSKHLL
inactive: [1] -0.033 | [2] -0.003 | [3] 0.005 | [4] 0.004 | [5] 0.028 | [6] 0.026 | [7] 0.03 | [8] -0.04 | [9] 0.023 | [10] 0.061

HDAC6 (UniProt Q9UBN7)
inactive: [2] 0.033 | [3] -0.007 | [4] -0.007 | [5] 0.041 | [6] -0.164 | [7] 0.033 | [8] 0.07 | [9] -0.043 | [10] 0.115
active: [1] 0.43
